# Sm TGR block: blocks Schistosoma mansoni thioredoxin glutathione reductase; purified TGR, DTNB reduction, TNB absorbance 405 nm; hit rate 3% among 360,000; Q962Y6; AID 485364; Potency, µM (titrated, usually from 114 µM), for inactives: at the top dose activity change, negative = inhibition, hits mostly inhibitors; further: nearly all actives have a fitted effect of over 60% in size
#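 TGR 20 nM + NADPH 100 uM (dispensed conc.), cpd preinc 15 min RT; start with NADPH (500 uM addition) then DTNB (15 mM addition). Kinetic TNB absorbance, 405 nm filter. Four-parameter Hill fit across titration.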
# AmpC detergent: AmpC beta-lactamase inhibition with detergent present; P00811; AmpC hydrolysis of nitrocefin, absorbance 480 nm, 0.01% Triton; Potency, µM (titrated, usually from 114 µM), inactives show at the highest dose activity change, negative = inhibition, actives largely listed as inhibitors; hit rate 0.041% among 370,000; AID 485294;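 further: 0% = no-compound wells and -100% = no-enzyme wells; nearly all actives have a fitted effect of over 25% in size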
# Target sequence (P00811 whole entry, looked up): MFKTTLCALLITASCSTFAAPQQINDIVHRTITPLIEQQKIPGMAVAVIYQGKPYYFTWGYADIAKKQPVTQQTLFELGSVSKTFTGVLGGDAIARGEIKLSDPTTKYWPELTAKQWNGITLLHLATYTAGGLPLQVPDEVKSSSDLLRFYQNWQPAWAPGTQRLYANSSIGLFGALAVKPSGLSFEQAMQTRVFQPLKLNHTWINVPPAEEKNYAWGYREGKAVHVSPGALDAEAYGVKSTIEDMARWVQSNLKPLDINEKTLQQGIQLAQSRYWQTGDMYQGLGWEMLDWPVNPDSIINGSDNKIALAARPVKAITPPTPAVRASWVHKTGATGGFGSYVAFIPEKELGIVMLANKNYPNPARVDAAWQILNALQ
#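 AmpC (5.3 nM in the dispensed reagent) in 20 mM phosphate pH 7.0 with 0.01% (detergent screen) or 0.0001% Triton X-100 was preincubated with compounds for 15 min at room temperature. Nitrocefin was then added from an 800 uM solution, and hydrolysis was followed at 480 nm.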
# AmpC no deterg: AmpC beta-lactamase inhibition without detergent; P00811; hit rate 0.52% among 330,000; Potency, µM (series often up to 57.1 µM), inactives show at the highest dose activity change, negative = inhibition, actives largely listed as inhibitors; AID 485341; AmpC nitrocefin hydrolysis, absorbance 480 nm, 0.0001% Triton;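 further: plate controls were no compound for no effect and no enzyme for full effect; nearly all actives have a fitted effect of over 20% in size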
#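 AmpC (5.3 nM in the dispensed reagent) in 20 mM phosphate pH 7.0 with 0.01% (detergent screen) or 0.0001% Triton X-100 was preincubated with compounds for 15 min at room temperature. Nitrocefin was then added from an 800 uM solution, and hydrolysis was followed at 480 nm.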
# The depositor's hits bear a star; ? = inconclusive; nt = not tested or not shown. The list is not random: actives were taken first. Their share in the collection is about 3.3%. The call rests on the fitted dose curve; in most records, active means well fitted curve in the direction sought with a large enough effect; inconclusive means small, poorly fitted or top-dose-only effect, or another doubt; inactive means no such curve, though single readings can be large; an effect the other way counts as inactive or inconclusive. Unless noted, on the % scale 0 is the no-effect control and ±100 the full control effect; potency means the concentration at half of the fitted maximal effect.
SMILES,Sm TGR block,AmpC detergent,AmpC no deterg
COC(=O)c1ccc(NC(=O)c2cccc(C)c2)cc1,89.1µM*,5.4%,-13.1%
COc1ccc(NC(=O)C2CC(c3ccccc3Cl)=NO2)cc1 (stereo not given),3.9%,2.3%,-15.7%
Cc1ccc(S(=O)(=O)c2nnn(-c3cccc(F)c3)c2N)cc1,-4.3%,2.2%,-33.7%
CCCCNc1cc(NC(C)=O)cc2cc(OC)c(OC)cc12,?,3.2%,4.0%
COc1ccc(NC(=O)c2cnn(-c3ccc(C)c(C)c3)c2C2CCNCC2)cc1OC,44.7µM*,4.1%,nt
COc1cc(C(=O)OCC(=O)NC(=O)NC2CCCCC2)cc(Cl)c1OC,-3.5%,-6.3%,-7.8%
O=C(COC(=O)C1CCN(S(=O)(=O)c2cc([N+](=O)[O-])ccc2Cl)CC1)Nc1ncc(Cl)cc1Cl,39.8µM*,-4.3%,-4.1%
Cc1onc(-c2c(Cl)cccc2Cl)c1C(=O)NNc1ccccc1,50.1µM*,1.9%,-28.1%
Cc1cccc(N(C)S(=O)(=O)c2c[nH]c3ccc([N+](=O)[O-])cc23)c1,-5.0%,-0.7%,-36.7%
CCOC(=O)N1CCN(Cc2ccc3ccccc3c2)CC1,-25.1%,?,57.5%
COc1cccc(CSc2nnc(-c3ccco3)n2C)c1,39.8µM*,-11.5%,-0.8%
C/C(=N\Nc1ccccc1C)c1cccnc1,35.5µM*,-1.0%,-22.1%
CCOc1ccccc1-n1c(=S)sc2c(=O)n(-c3ccc(C)cc3)c(=S)[nH]c21,2.7%,-1.9%,-25.5%
O=C(O)COc1ccccc1C1C2C(=O)N(c3ccccc3)C(=O)C2ON1c1ccccc1 (stereo not given),22.4µM*,-15.9%,-7.8%
Cc1cc(C(=O)OCC(=O)N2CCC(C)CC2)c2ccccc2n1,nt,nt,10.7%
CCc1ccccc1NC(=O)C1=C(C)C(=O)OC12CCCCCC2,3.5%,2.8%,nt
Cc1ccc(S(=O)(=O)N2CCN(C(=O)N(C)C)CC2)cc1C,-18.5%,-2.5%,-6.1%
O=C1NC2(CCCC2)C(=O)N1CC(=O)N(Cc1ccccc1)c1ccccc1,?,-10.1%,24.3%
COc1ccc(C(c2c(C)[nH]n(-c3ccccc3)c2=O)c2c(C)[nH]n(-c3ccccc3)c2=O)cc1OC,1.4%,-5.4%,29.8%
CC1=CC(=O)C=C(C)C1=NOS(=O)(=O)c1ccccc1,3.98µM*,-10.1%,-1.9%
CN1CCN(C(=O)/C=C/c2ccccc2)CC1,-13.1%,0.3%,-6.7%
NC(=O)CSc1nc2scc(-c3ccco3)c2c(=O)n1-c1ccccc1,?,?,-36.6%
CC(=O)n1cc([C@@H]2C=C(C(=O)N3CCN(Cc4ccc5c(c4)OCO5)CC3)O[C@H](OCCCCO)C2)c2ccccc21,-6.3%,-2.4%,190.5%
Cc1cccc(C(=O)OCC(=O)Nc2nnc(-c3ccccc3)o2)c1O,6.5%,-16.8%,-28.3%
CC(C)C(=O)NC(c1cccs1)c1cc([N+](=O)[O-])c2cccnc2c1O (stereo not given),-18.9%,?,-49.2%
SMILES,Sm TGR block,AmpC detergent,AmpC no deterg
COCCC(=O)N1CCCC(C(=O)c2ccc(C(F)(F)F)cc2)C1 (stereo not given),-0.7%,-2.4%,27.2%
COc1cc(/C=N/NC(=O)CNC(=O)/C=C/c2ccco2)cc(OC)c1OC,50.1µM*,-8.1%,-12.4%
Cc1cccc(/C=C/C(=O)c2cc(Br)ccc(=O)c2O)c1,2.2%,-8.1%,31.6µM*
O=C(COC(=O)c1ccc(Br)o1)NCC(=O)Nc1ccc(F)cc1,-6.3%,-1.4%,-14.8%
CCCCCCCNC(=O)C1(CC2CC(c3ccccc3)=NO2)CCNCC1 (stereo not given),?,-12.4%,150.9%
Cc1ccc(C(=O)CSc2nnc(-c3ccco3)n2Cc2ccccc2)cc1,-13.2%,?,14.2%
Cc1ccc(S(=O)(=O)ON=C2CCN(S(=O)(=O)c3ccccc3)CC2)cc1,1.6%,8.9%,-10.6%
O=C(CCC1N=C2c3ccccc3N=C(SCc3ccc(Cl)cc3)N2C1=O)N1CCN(c2ccccc2)CC1 (stereo not given),1.3%,18.4%,nt
Cc1ccc2c(c1)C(=O)OC(C(=O)Nc1ccccc1C(=O)O)C2 (stereo not given),-19.8%,3.3%,nt
Cc1ccc2c(c1)N(Cc1cccc(C#N)c1)C=NS2(=O)=O,-0.9%,0.4%,-7.2%
Cc1ccc(/C=C/C(=O)O)cc1S(=O)(=O)Nc1ccc(C(=O)O)cc1,35.5µM*,2.3%,-4.3%
Cc1ccc(N2C(=O)/C(=C/c3ccco3)SC2=S)cc1,-12.5%,?,-24.6%
CC(=O)c1ccc(S(=O)(=O)N2CCN(C(=O)c3ccc(COc4ccccc4)o3)CC2)cc1,-5.3%,0.0%,109.5%

# Screening data deposited in PubChem BioAssay by National Center for Advancing Translational Sciences (NCATS).
